Results reported in PubChem BioAssay AID651719 (The Scripps Research Institute Molecular Screening Center, 2012).
The campaign covered roughly 360,000 compounds. About 1,600 (0.44%) were called active. This is one part of a sample in which actives are shown more often than they occur. Unmarked numbers belong to inactive results.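 Rule for the calls: active = inhibition above the screen-wide average plus 3 SD (cut at about 13% in these data); inactive = the rest.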

Molecular target: Galanin receptor type 3 (Homo sapiens) (UniProt O60755)
Sequence (O60755 1-299 limits assumed): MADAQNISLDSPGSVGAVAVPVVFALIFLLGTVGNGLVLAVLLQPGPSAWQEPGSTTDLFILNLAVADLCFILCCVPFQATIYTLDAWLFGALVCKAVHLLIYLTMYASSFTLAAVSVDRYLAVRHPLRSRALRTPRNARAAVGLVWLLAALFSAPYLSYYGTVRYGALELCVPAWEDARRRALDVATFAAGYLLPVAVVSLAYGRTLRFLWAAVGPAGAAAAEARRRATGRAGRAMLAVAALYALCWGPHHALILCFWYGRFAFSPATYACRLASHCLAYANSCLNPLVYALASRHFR
Assay: GalR3 antagonists in HEK293 cells, primary screen, cell-based, fluorescence readout (AID 651719);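 note: forskolin and galanin both at EC90 stimulate the cells; cAMP rise reported by CNG channel membrane potential dye signal; 0% = forskolin plus galanin with DMSO and 100% = forskolin alone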
Conditions: HEK293 GalR3-CNG cAMP membrane potential fluorescence; at 3 µM; active compounds read high; galR3 body fused to GalR1 C-terminus

Row | Compound | inhibition
1 | O=C1[C@@H](c2ccccc2)[C@@H](c2ccccc2)N1c1ccccc1 | -1.03%
2 | Nc1nc2c(ncn2[C@@H]2O[C@H](C(=O)N[C@@H](Cc3ccccc3)C(=O)NCc3ccccc3)[C@@H](O)[C@H]2O)c(=O)[nH]1 | -5.49%
3 | COC(=O)CNC(=O)c1ccccc1[N+](=O)[O-] | -2.07%
4 | O=C(NCc1ccccc1)[C@H]1CCCN1C(=O)[C@H]1CCCN1C(=O)N1CCOCC1 | -7.58%
5 | O=S1(=O)c2c(cccc2N2CCCC2)O[C@H](COCc2ccccc2)CN1C1CC1 | -3.31%
6 | COC(=O)c1ccc(COC(=O)c2cnc(Cl)c(Cl)c2)cc1 | -9.03%
7 | N#CC1=C(N)Oc2n[nH]c(CSc3ccccc3)c2C12C(=O)Nc1ccccc12 (stereo unspecified) | -2.39%
8 | Cn1cnc([N+](=O)[O-])c1Nc1ccccc1O | 13.4% (active)
9 | COc1ccccc1NC(=S)N1CCN(C(c2ccccc2)c2ccccc2)CC1 | -3.76%
10 | Cc1ccc(N)cc1CN1CCN(c2ncc(Cc3ccccc3)cn2)CC1 | 3.95%
11 | CC(C)c1c(C(=O)N/N=C/c2ccccc2C(=O)O)nnn1-c1nonc1N | -9.07%
12 | O=C(NS(=O)(=O)c1cccs1)[C@H]1O[C@@H](n2ccc(=O)[nH]c2=O)[C@H](O)[C@@H]1O | -5.05%
13 | CCCc1nc2c([nH]1)C(c1cccnc1)C(C#N)=C(N)O2 (stereo unspecified) | -0.27%
14 | CC(=O)OC(C)C[N+](C)(C)C (stereo unspecified) | 32.6% (active)
15 | CCN(CC(=O)NCc1ccc(Cl)cc1)C(=O)c1c(C)noc1C | -4.16%
16 | Cc1c(C=O)c2ccccc2n1CCOc1ccccc1 | 2.42%
17 | Nc1ncnc2c1ncn2[C@@H]1O[C@H](C(=O)N[C@@H](CCc2ccccc2)C(=O)NCC(=O)N2CCOCC2)[C@@H](O)[C@H]1O | -4.93%
18 | c1coc(CNc2ncnc3ccccc23)c1 | 82.2% (active)
19 | CC(=O)c1cccc(OCc2cc(C(=O)NC(C)Cc3cccnc3)no2)c1 (stereo unspecified) | 0.17%
20 | COC(=O)[C@]12C[C@H](CC(=O)NCc3ccc(OC)c(OC)c3)C(=O)N(Cc3ccccc3)C1=C[C@H](C(C)C)O[C@@H]2C1CC1 | 3.98%
21 | O=C(NN=Cc1ccco1)C(=O)Nc1ccc(Cl)c([N+](=O)[O-])c1 | -5.99%

Row | Compound | inhibition
22 | COc1cc(C(=O)Nn2c(CC(C)C)nc3ccccc3c2=O)cc(OC)c1OC | -0.49%
23 | O=C(C(=O)N1CCC(CNS(=O)(=O)Cc2ccccc2)CC1)c1cc2ccccc2o1 | -6.6%
24 | COc1cc(C(=S)NC2CCCCC2)ccc1O | -5.5%
25 | CC1(C)CC(N2CCN(C(c3ccccc3)c3ccccc3)CC2)=CC(=[N+]2CCCCC2)C1 | 39.8% (active)
26 | COc1ccc(NS(=O)(=O)c2ccc(C(=O)Nc3c(C)n(C)n(-c4ccccc4)c3=O)cc2)cc1 | -0.08%
27 | CN(C)S(=O)(=O)c1ccc(C(=O)NCC(C)(C)N2CCOCC2)cc1 | -0.16%
28 | O=C(NCC(=O)N(CC1CCCO1)C(C(=O)NC1CCCCC1)c1ccccc1)c1ccco1 (stereo unspecified) | -3.5%
29 | CSc1ccc(-c2c(C#N)c(N)nc3c2c(C)nn3-c2ccccc2)cc1 | -3%
30 | CCCn1nc(C(=O)NNC(=O)CSCC(=O)Nc2cc(C)on2)c2ccccc2c1=O | 21.7% (active)
31 | CC1CCCN(c2cccc3c2S(=O)(=O)N(Cc2ccc(F)cc2)[C@@H](C)[C@H](c2ccccc2)O3)C1 (stereo partly specified) | -4.47%
32 | CC(=O)c1c(C)[nH]c(C(=O)COC(=O)c2cccc(S(=O)(=O)N(C)c3ccccc3)c2)c1C | 78.8% (active)
33 | COc1ccc(C2CC(c3cccs3)=Nc3ccccc3S2)cc1OC (stereo unspecified) | -5.75%
34 | Cc1[nH]c2ccccc2c1CC(=O)Nc1ccc(Nc2cccnc2)c(-c2cccc(Cl)c2)c1 | -2.4%
35 | Nc1ccn([C@@H]2O[C@H](C(=O)N[C@H]3CCCCNC3=O)[C@@H](O)[C@H]2O)c(=O)n1 | -3.96%
36 | COc1cccc(CNC(=O)[C@H]2CCCN2C(=O)[C@H]2CCCN2C(=O)c2ccc(F)cc2)c1 | -5.33%
37 | COc1ccc(C2CC(=O)Nc3sc(=N)c4c(N)c(C#N)c(N)nc4c32)cc1OC (stereo unspecified) | 64.7% (active)
38 | C=CC1=CCN(S(=O)(=O)C(C)(C)C)[C@@H]1CCO | -6.58%
39 | CCCCNC(=O)c1ccccc1NC(=O)c1ccccc1N(C)S(C)(=O)=O | -3.23%
40 | O=C(NNC(=O)c1ccc(-n2cncn2)c([N+](=O)[O-])c1)c1ccccc1 | -6.89%
41 | O=C(C(=O)N1CCC(CNC(=O)c2cccnc2Cl)CC1)c1cccs1 | -2.12%
42 | COc1cc(Cl)c(C)cc1NC(=O)[C@@H]1CCCN1C(=O)c1cccs1 | 14% (active)

Row | Compound | inhibition
43 | COC(=O)[C@]12C[C@H](CC(=O)NCCc3ccccc3OC)C(=O)N(Cc3ccccc3)C1=C[C@H](C(C)C)O[C@@H]2C1CC1 | -6.79%
44 | COc1cccc(C(=O)OCC(=O)c2[nH]c(C)c(C(C)=O)c2C)c1 | -7.96%
45 | Clc1cccc2c1C1CC2CCN1Cc1ccccc1 (stereo unspecified) | -7.78%
46 | C[C@H](O)[C@@H]1CN2CCc3ccc(-c4ccc5c(c4)OCO5)cc3[C@@H]2C[C@@H]1N(C)C(=O)C1CCCCC1 | -7.4%
47 | Fc1cccc2ncnc(OCc3ccccc3)c12 | -3.41%
48 | Cc1ccc(C)c(NC(=O)COC(=O)c2nn(C)c(=O)c3ccccc23)c1 | -2.16%
49 | COc1ccc(CCNc2nc3ccc(C)cc3n3cnnc23)cc1OC | 18.6% (active)
50 | O=C1COc2ccc(C(=O)COC(=O)CCOc3ccccc3)cc2N1 | -1.45%
51 | CC1(C)OC(=O)C2=C(CC(CCc3ccccc3)OC2c2ccc(Cl)cc2)O1 (stereo unspecified) | -5.79%
52 | O=C(Nc1ccc(CN2CCOCC2)cc1)c1cc(Cl)ccc1Cl | -7.17%
53 | COc1ccc(CN2CCCC(C(=O)c3ccc(Cl)cc3)C2)cc1Cn1cncn1 (stereo unspecified) | -0.72%
54 | OC[C@@H]1CN(Cc2ccc(-c3ccccc3)cc2)C[C@H](n2cnc3c(NC4CCCC4)ncnc32)O1 | 27.1% (active)
55 | CC(=O)OCCC(C)C | -6.17%
56 | COCCNc1nc(N)c([N+](=O)[O-])c(N2CCCCCC2)n1 | -10.6%
57 | COC(=O)C1=C(C(=O)OC)C2C=C(C(C)C)C1C(=O)C2(C)O (stereo unspecified) | -4.32%
58 | Cn1nccc1C(=O)NC1CCCc2c1cnn2-c1ccc(F)cc1F (stereo unspecified) | 99.2% (active)
59 | COc1cc(NC(=O)c2cc([N+](=O)[O-])ccc2Br)ccc1NC(=O)c1ccco1 | 22.4% (active)
60 | CCOC(=O)c1c(NC(=O)CSc2nnc(CNc3ccc(C)cc3C)o2)sc(C)c1C | -5.1%
61 | CN(CC(=O)Nc1ccc(Cl)c(C(F)(F)F)c1)C(=O)CCC(=O)c1ccccc1 | -4.03%
62 | O=C(Nc1ccccc1Cl)c1ccccc1S(=O)(=O)c1ccccc1[N+](=O)[O-] | 0.75%
63 | COC(=O)Cc1nnn2c1[C@H](C)[C@@H](OC)c1cc(Br)ccc1-2 | -5.13%

Row | Compound | inhibition
64 | COc1ccc(-c2cc(C(=O)N(C)Cc3ccc(OC)c(OC)c3OC)c3ccccc3n2)cc1OC | 2.03%
65 | CSc1nccc(NC(=O)c2ccc(C(C)(C)C)cc2)n1 | 104% (active)
66 | Nc1nc2c(ncn2[C@@H]2O[C@H](C(=O)N[C@H](Cc3ccccc3)C(=O)NCC3CCCCC3)[C@@H](O)[C@H]2O)c(=O)[nH]1 | -7.48%
67 | CCCCCCCCN1C(=O)[C@@H](CC(=O)NCc2ccccc2)C[C@@]2(C(=O)OC)C1=C[C@H](C(C)(C)C)O[C@@H]2C | -6.16%
68 | Cn1nccc1C(=O)NC1CCCc2c1cnn2-c1ccccc1F (stereo unspecified) | 103% (active)
69 | O=C(CCc1ccccc1)Nc1nn[nH]n1 | -3.85%
70 | O=C(Nc1c(Cl)c(C2CC2)nn1-c1ccccc1)C(Cl)(Cl)Cl | -6.45%
71 | O=C(Nc1ccccc1C(=O)N1CCOCC1)c1ccc(CSc2ccccc2)cc1 | -0.11%
72 | COc1cc2c(cc1OC)C(Cc1cc(OC)c(OC)cc1[N+](=O)[O-])=NCC2 | -6.44%
73 | CCCCCCCCN1C(=O)[C@@H](CC(=O)N2CCN(C(=O)OCC)CC2)C[C@@]2(C(=O)OC)C1=C[C@H](C1CCCC1)O[C@@H]2C | -3.33%
74 | CCc1ccc(-c2nc(SCC(=O)NC3CCCC3)n[nH]2)cc1 | 24.9% (active)
75 | CSc1nc(N(C)NC(=O)c2cccc(C)c2)c2ccccc2n1 | 17.1% (active)
76 | Cc1cccc(NC(=O)c2ccc(S(=O)(=O)N(C)c3ccccc3)cc2)n1 | -6.82%
77 | CCOc1cc(C(=O)N2CCc3cc(OC)c(OC)cc3C2)ccc1OC(F)F | 31.5% (active)
78 | Cc1ccc(C)c(CN2CCC(CNC(=O)C3CCCN(c4ncnc5c4nc4n5CCCCC4)C3)CC2)c1 (stereo unspecified) | -1.9%
79 | Cn1c(N)c(C(=O)COC(=O)c2cnc(Cl)c(Cl)c2)c(=O)n(C)c1=O | 18.3% (active)
80 | C=CC[C@]12C[C@@]3(O[C@H](c4ccc(C(F)(F)F)cc4)N=C3C[C@H](c3ccc(OC)cc3)[C@H]1C)N(C1CCN(Cc3ccccc3)CC1)C2=O | -4.57%
81 | COC(=O)Cc1nnn2c1[C@H](C)[C@H](c1ccccc1Br)OCC2 | -3.41%
